# According to PubChem BioAssay:
# How the values were obtained:
# [1] = tested on: Human papillomavirus type 1a protein E7 (residues 44-93); test: HPV1a E7 fragment binders on microarrays, primary screen, biochemical, small-molecule microarray, residues 44-93, 635 nm fluorescence (AID 1108); settings: small-molecule microarray binding, fluorescence 635 nm; higher = more signal;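 note: E7 fragment applied at 1 µg/mL in TBST for 1 h at 4 C; score combines spot fluorescence with its signal to noise ratio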
# [2] = modulators of HCV replicon luciferase signal, primary screen, HCV replication inhibitor project, Huh7 cells, luciferase reporter (AID 1109); settings: 48 h, higher = more signal;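 note: huh7 hepatoma cells harbouring a luciferase neomycin HCV replicon reporter; luciferase luminescence as measure of HCV replicon replication; test concentration not given here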
# [3] = target: Left-right determination factor 2 (Homo sapiens) (UniProt O00292); test: LEFTY2 binders on small-molecule microarrays, primary screen, biochemical, small-molecule microarray, 635 nm fluorescence scan (AID 1110); settings: LEFTY2 binding, higher = more signal
# [4] = target: Calmodulin-1 (Homo sapiens) (UniProt P0DP23); test: CALM1 binders on microarrays, EGTA buffer, profiling panel, biochemical, small-molecule microarray, Cy5-labelled CALM1 (AID 1111); settings: Cy5-CALM1 binding fluorescence, higher = more signal;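 note: labelled calmodulin applied in Tris saline Tween buffer holding calcium plus EGTA and DTT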
# [5] = target: Calmodulin-1 (Homo sapiens) (UniProt P0DP23); test: calcium-bound CALM1 binders on microarrays, profiling panel, artefact control for SMM control-protein annotation, biochemical, small-molecule microarray, Cy5-labelled CALM1, plus calcium (AID 1112); settings: Cy5-CALM1 binding fluorescence, higher = more signal;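 note: score merges spot fluorescence with signal to noise from triplicate slides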
# [6] = small-molecule microarray binders of probe aWnt5a, primary screen, biochemical, biotinylated probe, 635/667 nm fluorescence (AID 1113); settings: higher = more signal;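 note: score merges 667 nm fluorescence intensity with signal-to-noise per printed feature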
# [7] = small-molecule microarray binders of probe aShh, primary screen, biochemical, biotinylated probe, 635/667 nm fluorescence (AID 1114); settings: higher = more signal;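 note: probe is biotin-labelled aShh protein from a stem cell growth factor screen; measures binding of labelled protein to compounds printed on the slide; score merges feature fluorescence at 667 nm with signal-to-noise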
# [8] = small-molecule microarray binders of probe aNog, primary screen, biochemical, biotinylated probe, 635/667 nm fluorescence (AID 1115); settings: higher = more signal;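 note: probe is biotinylated aNog protein used at 0.15 µg/mL for 1 h at 4 C; z-score combines 667 nm fluorescence of each spot with its signal to noise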
# [9] = target: Torsin-1A-interacting protein 1 (Homo sapiens) (UniProt Q5JTV8); test: LAP1 binders from COS7 cell lysate, primary screen, small-molecule microarray, 635/667 nm fluorescence (AID 1116); settings: COS7-hLAP1 lysate binding, 635 nm fluorescence, higher = more signal
# [10] = target: Alpha-bungarotoxin (Bungarus multicinctus) (UniProt P60615); test: alpha-bungarotoxin binders on microarray, profiling panel, artefact control for SMM control protein annotation, biochemical, small-molecule microarray, Alexa647 label, 635/667 nm fluorescence (AID 1117); settings: alpha-BTX-A647 binding fluorescence, higher = more signal
# Chain of Alpha-bungarotoxin (Bungarus multicinctus) (P60615 whole entry, looked up): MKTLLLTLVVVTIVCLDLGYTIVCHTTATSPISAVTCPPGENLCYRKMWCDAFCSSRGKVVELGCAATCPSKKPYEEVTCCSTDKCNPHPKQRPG
# Chain of Torsin-1A-interacting protein 1 (Homo sapiens) (Q5JTV8 whole entry, looked up): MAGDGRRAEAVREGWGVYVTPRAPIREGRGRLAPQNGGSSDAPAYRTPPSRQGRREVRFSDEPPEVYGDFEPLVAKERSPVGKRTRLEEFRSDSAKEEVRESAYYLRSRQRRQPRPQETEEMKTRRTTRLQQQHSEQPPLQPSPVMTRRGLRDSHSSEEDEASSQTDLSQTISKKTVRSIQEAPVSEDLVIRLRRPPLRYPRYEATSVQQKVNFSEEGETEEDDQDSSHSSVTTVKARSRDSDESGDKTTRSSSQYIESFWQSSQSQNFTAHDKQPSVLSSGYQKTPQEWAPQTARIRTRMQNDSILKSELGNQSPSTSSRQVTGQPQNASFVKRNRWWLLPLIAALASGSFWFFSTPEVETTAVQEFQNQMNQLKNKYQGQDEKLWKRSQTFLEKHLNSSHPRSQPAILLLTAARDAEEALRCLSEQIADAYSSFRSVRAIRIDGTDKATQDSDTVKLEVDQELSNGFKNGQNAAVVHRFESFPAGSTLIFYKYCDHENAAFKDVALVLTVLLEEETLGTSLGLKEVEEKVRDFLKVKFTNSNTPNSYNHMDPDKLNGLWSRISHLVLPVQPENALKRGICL
# Chain of Left-right determination factor 2 (Homo sapiens) (O00292 whole entry, looked up): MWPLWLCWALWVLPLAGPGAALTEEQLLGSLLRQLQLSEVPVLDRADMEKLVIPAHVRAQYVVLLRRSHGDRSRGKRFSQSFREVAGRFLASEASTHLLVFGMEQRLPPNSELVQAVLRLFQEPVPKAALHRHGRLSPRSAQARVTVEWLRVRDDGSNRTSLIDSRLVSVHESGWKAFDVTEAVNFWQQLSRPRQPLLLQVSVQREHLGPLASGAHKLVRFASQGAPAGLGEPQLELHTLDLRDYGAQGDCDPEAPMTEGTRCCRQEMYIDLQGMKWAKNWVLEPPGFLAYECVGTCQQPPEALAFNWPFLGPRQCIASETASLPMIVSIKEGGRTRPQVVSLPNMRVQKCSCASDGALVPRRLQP
SMILES,composite z-score [1],z-score [2],composite z-score [3],composite z-score [4],composite z-score [5],composite z-score [6],composite z-score [7],composite z-score [8],composite z-score [9],composite z-score [10]
CCC[C@@H]1C[C@@]1(CCC)[C@@H](NP(=O)(c1ccccc1)c1ccccc1)c1ccc(Cl)cc1,-0.213,-1.62,-0.427,-0.915,-1.31,-0.127,1.44,-0.532,-0.357,-0.846
C=C[C@@H](COC(C)=O)NS(=O)(=O)c1ccc(Br)cc1,0.487,-0.178,0.219,-0.271,-0.144,-0.0478,-0.0643,-0.538,-0.0651,0.225
O=C1O[C@@H](c2ccccc2)[C@@H](c2ccccc2)N2[C@@H](c3ccccc3OCCO)[C@]3(C(=O)Nc4ccc(C#CCCO)cc43)[C@@H](C(=O)N3CCN(c4ncccn4)CC3)[C@H]12,1.39,-1.71,-0.0407,1.15,0.27,-0.096,-0.16,-0.332,0.744,1.23
C=C[C@H](COC(C)=O)NS(=O)(=O)c1ccc(Br)cc1,-0.292,0.55,0.0605,-0.173,-0.766,-0.0721,0.0121,-0.219,0.168,0.0669
CO[C@H]1O[C@H](CO)[C@@H](OC(=O)Nc2ccc(Oc3ccccc3)cc2)[C@H](OC(=O)Nc2ccccc2-c2ccccc2)[C@@H]1OC(=O)Nc1ccccc1-c1ccccc1,1.02,-3.19,0.242,2.17,0.409,-0.0667,0.256,1.74,1.27,1.52
O=C1NC(=O)C2C1C=CC(C(O)c1ccc(Br)cc1)N2Nc1ccccn1 (stereo not given),-0.444,0.233,0.727,-0.156,-0.435,0.149,0.254,0.356,0.531,0.22
Cc1ccc(S[C@]2(C(=O)NCCN3CCOCC3)CC(=O)N(Cc3ccccc3C(F)(F)F)[C@@H]2c2ccc(CO)cc2I)cc1,0.323,-1.64,-1.49,-0.69,0.116,-0.0792,-0.0866,0.0331,-0.0897,-0.529
CCOc1cc(C(O)C2C=CC3C(=O)N(C)C(=O)C3N2N2CCCCC2)ccc1O (stereo not given),0.0912,0.403,0.298,-0.0003,-0.393,0.0173,0.199,0.243,-0.283,0.676
CCOC(=CC(=O)OC)CC(O)c1cccc(Cl)c1 (stereo not given),1.11,-2.17,-0.796,-0.265,0.486,-0.0685,-0.156,-0.527,1.36,-0.259
C[n+]1ccc(CCCO)cc1,-0.225,-0.125,0.0525,-0.628,0.371,-0.0462,0.475,-0.253,1.26,-0.739
C[C@]12C(=O)N(CCCCCCO)[C@@H]3C(=O)N(c4ccc(Cl)cc4)CC=CC31O[C@@H]1/C=C\CCCOC(=O)C12 (stereo not given in full),-0.358,-0.67,-1,-0.821,-0.559,0.0297,-0.0813,0.782,0.121,-0.0604
O=C1NCC(=O)N2[C@@H]1C[C@@H](C(=O)O)[C@H]2c1ccc(O)cc1,1.4,2.63,0.834,0.458,-0.451,-0.0758,0.123,-0.36,-0.0956,0.707
O=C1OCC=C[C@H]2OC34C=CCN(Cn5nnc6ccccc65)C(=O)[C@H]3N(CCCCCCO)C(=O)[C@@H]4[C@@H]12 (stereo not given in full),-0.0554,-0.113,-1.14,-0.129,-0.004,-0.152,-0.16,0.162,3.14,-0.608
CN1C2C=C(CCCO)C(C3C(=O)N(C(N)=O)C(=O)C32)C1c1cccs1 (stereo not given),0.261,-0.364,0.362,-0.555,-0.328,0.535,-0.138,-0.0987,0.377,0.378
C=C1C2CC3C(=C4C(CO[C@@H]4[C@H]4CCCN4S(=O)(=O)c4ccccc4[N+](=O)[O-])C4C(=O)N(C)C(=O)C34)CC2C(=O)N1C (stereo not given in full),-1.04,-0.979,0.0437,-0.0741,-0.0942,-0.152,-0.0769,0.0473,0.231,0.26
NCCCCCCNC(=O)[C@@H]1C[C@@H]2C(=O)N3CCC[C@H]3C(=O)N2[C@@H]1c1ccc(O)cc1,1.31,0.808,1.31,0.718,0.683,0.0049,0.0328,-0.157,0.557,0.705
COC(=O)[C@@]1(Cc2ccccc2)[C@H]2c3cc(C(=O)N4CCCC4)[nH]c3C[C@H]2CN1C(=O)c1ccccc1,-1.89,-0.151,-0.632,0.677,0.705,0.0913,-0.243,1.1,1.96,-0.243
C=C(/C(=C/C[C@@H](OC(=O)c1ccncc1)c1ccc(OCCO)cc1)c1cc(C(=O)OC)ccc1OC)C(C)C,1.38,-1.88,-0.0398,0.356,-0.252,-0.0721,-0.138,-0.45,0.637,0.249
COc1cc2c(cc1OC)CN(C(=O)[C@H]1[C@@H]3C(=O)O[C@@H](c4ccccc4)[C@@H](c4ccccc4)N3[C@@H](c3ccc(OCCO)cc3)[C@]13C(=O)Nc1ccc(C#CC4(O)CCCCCC4)cc13)CC2,1.43,-1.33,1.15,0.91,0.765,-0.236,-0.882,1.72,0.964,0.691
O=C1O[C@@H](c2ccccc2)[C@@H](c2ccccc2)N2[C@@H](c3ccc(O)cc3)[C@]3(C(=O)Nc4ccc(C#CC5=CCCCC5)cc43)[C@@H](C(=O)N3CCN(c4ncccn4)CC3)[C@H]12,1.17,-1.9,0.333,1.19,-0.581,-0.0459,0.0756,-0.14,0.951,0.862
C=C(CCCC)C(=O)CC[C@@H](OC(=O)c1ccccc1-c1ccccc1C(=O)O)c1cccc(OCCO)c1,0.834,-4.38,0.373,-0.826,-0.973,-0.148,-0.0709,0.468,2.19,-0.14
C[C@H]1ON(c2ccc(C(=O)OC(C)(C)C)cc2)[C@@H](c2ccc(O)cc2)[C@@H]1C(=O)N1C(=O)OC[C@@H]1c1ccccc1,0.644,-3.09,0.465,0.403,-0.32,-0.0977,-0.341,-0.383,0.165,0.413
CN(C)C(=O)[C@]1(CCC(=O)OC(C)(C)C)N=C(c2ccc(OCCCO)cc2)O[C@@H]1c1ccccc1,1.17,0.381,0.119,0.989,0.744,0.14,0.0793,0.289,2.76,0.654
COC(=O)[C@]1(CCS(=O)(=O)c2ccccc2)N=C(c2ccc(OCCCO)cc2)O[C@@H]1c1ccccc1CN=[N+]=[N-],1.41,-2.98,0.0011,0.631,-0.48,0.0785,-0.0035,1.02,0.879,0.969
NC(=O)NCC#Cc1ccc2c(c1)[C@]1(C(=O)N2)[C@H](C(=O)O)[C@H]2C(=O)O[C@H](c3ccccc3)[C@H](c3ccccc3)N2[C@@H]1c1ccccc1OCCO,0.497,0.393,0.28,2.05,1.01,0.0354,-0.412,0.91,1.45,3.27
C=C(COC)/C(=C/C[C@@H](OC(=O)c1ccncc1)c1cccc(OCCO)c1)c1cnc2ccccc2c1,0.429,-3.87,1.04,1.3,-0.102,-0.0161,0.259,0.581,1.54,3.87
